Data published in PubChem BioAssay (NCI).
About 83,000 compounds went through this panel and 20% of them were active in at least one assay; those are over-represented in the sample as a whole.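 The endpoint reported here, percent growth, reads 100 for growth as untreated, 0 for no net growth and -100 for all cells dead.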 Values without a mark were called inactive. The source made the active and inactive calls. How the source made its calls: active means growth percent below 10; inactive means the rest.

What was measured:
Assay in all cases: NCI-60 one-dose screen, 48 h (100 = growth as untreated, 0 = no growth, -100 = all killed)
Conditions in all cases: 10 µM unless noted
NCI-H23 lung = system: NCI-H23 lung
NCI-H226 lung = system: NCI-H226 lung
NCI-H322M lung = system: NCI-H322M lung
HOP-62 NSCLC = system: HOP-62 NSCLC
NCI-H460 lung = system: NCI-H460 lung
NCI-H522 lung = system: NCI-H522 lung
A549/ATCC NSCLC = system: A549/ATCC NSCLC
786-0 renal = system: 786-0 renal
COLO 205 colon = system: COLO 205 colon
DU-145 prostate = system: DU-145 prostate
K-562 leukemia = system: K-562 leukemia
MALME-3M melanoma = system: MALME-3M melanoma
MDA-MB-231 breast = system: MDA-MB-231 breast
RXF 393 renal = system: RXF 393 renal
SF-268 CNS = system: SF-268 CNS
SF-295 CNS = system: SF-295 CNS
SF-539 CNS = system: SF-539 CNS
UACC-257 melanoma = system: UACC-257 melanoma
M14 melanoma = system: M14 melanoma

| Compound | growth (NCI-H23 lung) | growth (NCI-H226 lung) | growth (NCI-H322M lung) | growth (HOP-62 NSCLC) | growth (NCI-H460 lung) | growth (NCI-H522 lung) | growth (A549/ATCC NSCLC) | growth (786-0 renal) | growth (COLO 205 colon) | growth (DU-145 prostate) | growth (K-562 leukemia) | growth (MALME-3M melanoma) | growth (MDA-MB-231 breast) | growth (RXF 393 renal) | growth (SF-268 CNS) | growth (SF-295 CNS) | growth (SF-539 CNS) | growth (UACC-257 melanoma) | growth (M14 melanoma) |
| --- | --- | --- | --- | --- | --- | --- | --- | --- | --- | --- | --- | --- | --- | --- | --- | --- | --- | --- | --- |
| COc1cccc(NC(=O)OC(C)C)c1 | 98.7% | 107% | 99% | 103% | 105% | 90.9% | 94.7% | 104% | 103% | 103% | 88.1% | 94.5% | 116% | 109% | 108% | 108% | 106% | 108% | 112% |
| CCOC(=O)C1C(=O)C=C(c2cc(OC)c(OC)c(OC)c2)CC1c1sc(N(C)Cc2ccccc2)nc1Cl (stereo not drawn) | 87.3% | 74.1% | 83.2% | 78.3% | 86.3% | 67% | 71.6% | 85.9% | 97.1% | 106% | 66.4% | 104% | 82.9% | 81.5% | 73.6% | 89.3% | 95.6% | 90.4% | 92% |
| COC(=O)c1ccc2c(c1)nc(-c1cc3ccccc3[nH]c1=O)n2-c1cc(C(C)(C)C)[nH]n1 | 44.7% | 90.4% | 77% | 66.5% | 45.4% | -2.05% (active) | 81.5% | 33.3% | 71.6% | 83.7% | 32.2% | 96.2% | 68.4% | 89.9% | 72.8% | 93.8% | 92.6% | 78.5% | 58.2% |
| CC(C)(C)[Si](C)(C)OC1[C@@H](O[Si](C)(C)C(C)(C)C)[C@@H](CNC(=O)NC(=O)NC(=O)CI)O[C@H]1n1cnc2c(NC(=O)Nc3ccccc3)ncnc21 (stereo partly drawn) | -51.8% (active) | 108% | 111% | 2.91% (active) | 78.8% | -80.4% (active) | 65.5% | 7.17% (active) | 45.2% | 90.7% | 52.3% | -83.3% (active) | -49.7% (active) | -5.13% (active) | 26.4% | -56.8% (active) | -63.2% (active) | 105% | 73.1% |
| Fc1ccc(-c2cnc3nonc3n2)c(F)c1 | 88.7% | 102% | 98.4% | 93.7% | 107% | 84% | 109% | 104% | 92.5% | 100% | 68% | 105% | 78% | 111% | 84.8% | 109% | 98.6% | 96.6% | 97.2% |
| CN1C(=O)NC(Cc2c[nH]c3c(Cl)cccc23)C1=O (stereo not drawn) | 102% | 93.8% | 120% | 107% | 112% | 96.4% | 102% | 109% | 105% | 123% | 101% | 141% | 117% | 92.1% | 110% | 109% | 98.4% | 116% | 108% |
| COc1ccc(CNc2c3ccccc3nc3ccccc23)cc1F | 27% | 43% | 31.6% | 44.5% | 6.34% (active) | 36.2% | 22.8% | 26% | 8.7% (active) | 27.2% | 4.81% (active) | 23.6% | 29.2% | 11.1% | 49.1% | 20.1% | 18.2% | 37.8% | 19.9% |
| Cc1ccc(C(CN(C)C)C(=O)c2ccccc2)cc1 (stereo not drawn) | 71.5% | 80.9% | 101% | 101% | 71.7% | -66.4% (active) | 81.7% | -20.7% (active) | 43.5% | 34.7% | -26.8% (active) | 79.8% | 25.4% | 43.6% | 25.9% | 85.6% | 57.6% | 49.1% | 31.6% |
| c1cn2cc(-c3ccc4ncn(C5CCCCC5)c4c3)nc(-c3ccc4c(c3)ncn4C3CCCCC3)c2n1 | -41.5% (active) | -56.4% (active) | 1.23% (active) | -55.4% (active) | -48.5% (active) | -52.6% (active) | -44.9% (active) | -47.1% (active) | -64.4% (active) | -59.1% (active) | -4.74% (active) | -14.3% (active) | -68.7% (active) | -89.1% (active) | -67% (active) | -86.5% (active) | -82.1% (active) | -71.5% (active) | -50.8% (active) |
| CCCCCCCOc1cccc(/C=C2\N=C3SCCCN3C2=O)c1 | 97.3% | 93.7% | 101% | 108% | 103% | 62.3% | 91.8% | 92.5% | 92.9% | 94.5% | 90.4% | 139% | 87.7% | 116% | 103% | 93.8% | 111% | 114% | 102% |
| Cn1c(-c2ccccc2)cc(=O)n1-c1ccccc1 | 96% | 102% | 103% | 108% | 117% | 107% | 102% | 107% | 121% | 120% | 110% | 113% | 100% | 115% | 112% | 122% | 101% | 97.4% | 110% |
| CN1C(=O)C(C2=NNC(c3ccccc3C(=O)O)C2)C(=O)N(C)C1=O (stereo not drawn) | 106% | 99.8% | 87.8% | 98.3% | 106% | 83.7% | 98.6% | 101% | 108% | 113% | 94.1% | 111% | 109% | 106% | 98.8% | 101% | 108% | 97.1% | 103% |
| C=C[C@H]1CCC/C=C/[C@@H]2C[C@H](O)C[C@H]2[C@H](O)/C=C/C(=O)O1 | -19.1% (active) | 3.22% (active) | -7.72% (active) | 33.3% | 7.05% (active) | -37.8% (active) | 8.51% (active) | -53.5% (active) | -83.1% (active) | 5.86% (active) | 9.93% (active) | -46.4% (active) | -74% (active) | -15.2% (active) | 7.6% (active) | 17.2% | 35.2% | 4.69% (active) | -10.6% (active) |
| Cc1cc(O)ccc1Sc1ccccc1[N+](=O)[O-] | 86.2% | 97.2% | 110% | 92.2% | 96.4% | 75.9% | 84.9% | 107% | 108% | 96% | 101% | 79.6% | 106% | 106% | 98.4% | 90.1% | 102% | 88.1% | 88.9% |
| CCN(CC)CCCC(C)Nc1ccnc2ccc(Oc3ccccc3)cc12 (stereo not drawn) | 90.6% | 120% | 72% | 86.6% | 95.2% | 36.2% | 81.6% | 72.3% | 41.4% | 88.6% | 13.7% | -38.6% (active) | 42.5% | 24.5% | 66.2% | 93.7% | -41.3% (active) | -54.1% (active) | -58% (active) |
| CCn1c(Cc2ccccc2Nc2c(Cl)cccc2Cl)nnc1SCC(=O)Nc1ccccc1C(F)(F)F | 89.7% | 82.3% | 79.4% | 98.1% | 95.8% | 55.5% | 76.8% | 92% | 99.1% | 103% | 72.5% | 100% | 84.8% | 94.6% | 100% | 90.6% | 106% | 101% | 92.2% |
| O=C1/C(=C/N2N=C(c3ccc(Cl)cc3)CC2c2ccccc2O)SC(=S)N1c1cccc(C(F)(F)F)c1 (stereo not drawn) | 53.8% | 63.3% | 71.4% | 69.1% | 44.6% | 30.3% | 38.6% | 66.4% | 71.2% | 63.4% | 42.6% | 79.6% | 44% | 67.4% | 48.1% | 64.7% | 76.1% | 94.5% | 48.2% |
